# Measurements as given in PMC4552634, “A New Set of Chemical Starting Points with Plasmodium falciparum Transmission-Blocking Potential for Antimalarial Drug Discovery” (PLoS ONE, 2015).
# Read-outs that look alike come from different tables or passages of the source. The whole screen tested about 13,000 compounds, of which about 3,200 (25%) showed an effect of 50% or more. This is one part of the list.
# Test system: P. falciparum stage V gametocytes
# Parameters: BacTiter-Glo ATP luminescence viability of purified stage V gametocytes in 384-well plates, per cent inhibition versus DMSO
# Conditions: 48 h, 5 µM, inhibitor
Structure (SMILES),% Inhibition (% Inhibition) [%],% Inhibition [%]
Cc1cc(C(=O)NC2CCN(Cc3ccccc3)CC2)ccc1-c1nc2cc(Cl)c(Cl)cc2[nH]1 [TCMDC-140081],,10.28
Cc1c(C)n(C2CCCCC2)c2ncnc(OC3CCN(CC(=O)N4CCCC4)CC3)c12 [TCMDC-124854],,2.854
COC(=O)C(NC(=O)c1ccc(-c2ccc(-c3nc4ccccc4[nH]3)s2)cc1)c1ccc(O)cc1 (stereo not drawn) [TCMDC-132371],,-16.97
O=C(Nc1cccc(CN2CCN(Cc3ccc(O)cc3)CC2)c1)c1ccc(-c2ccccc2)cc1 [TCMDC-141886],,12.46
COc1ccc(C(=O)N[C@@H](CC(C)C)C(=O)NC2CC[C@@H](C)N(C(=O)Nc3ccc(Cl)cc3)CC2=O)cc1OCCN1CCOCC1 (stereo partly drawn) [TCMDC-134276],,-74.97
Cc1ccc(NC(=O)c2ccc(CN3CCCN(CCC(C)C)CC3)cc2)cc1C [TCMDC-136443],,-19.3
COc1ccc2nc(SC(C)C(=O)c3c[nH]c4ccccc34)[nH]c2c1 (stereo not drawn) [TCMDC-125034],,61.61
O=C(/C=C/c1ccc(Cl)c(Cl)c1)NCCCN1CCC(c2c[nH]c3ccccc23)CC1 [TCMDC-139332],,45.36
Cc1cccc2[nH]c(-c3cccc(-c4ccc(NC(=O)C(C)CN5CCOCC5)cc4)c3)nc12 (stereo not drawn) [TCMDC-137138],,85.59
Cc1[nH]c(C)c(-c2ccc(OCc3ccccc3)cc2)c(=O)c1Br [TCMDC-138901],,61.61
c1cc(CN2CCN(c3ccncc3)CC2)cc(-c2cccc(-c3nc4ccccc4[nH]3)c2)c1 [TCMDC-132923],,40.29
Cc1c2ccncc2c(C)c2c1[nH]c1ccccc12 [TCMDC-125546],,-37.29
CCN(CCCN1CCCCC1)c1cc(C)nc(Nc2cc(Br)ccc2C)n1 [TCMDC-132432],,22.76
Cc1cc(N2CCCC2)nc(Nc2ccc(NC(=O)c3ccco3)cc2)n1 [TCMDC-124965],,-16.57
O=c1c2c([nH]c3cc(Cl)ccc13)CCCC2 [TCMDC-123504],,42.94
CN(Cc1ccc(-c2ccc(C(F)(F)F)cc2)cc1)C(=O)Cn1c(CCc2cccc(F)c2F)cc(=O)c2ccc(OCC3CCCN3C)cc21 (stereo not drawn) [TCMDC-141405],,117.2
COc1ccc(OC)c(Cc2c(C)nc3nc(N)nc(N)c3c2C)c1 [TCMDC-137651],,-0.1524
CCN(CCCN1CCCCC1)c1cc(C)nc(Nc2cc(Cl)ccc2C)n1 [TCMDC-132446],,50.43
CCc1ccc(NC(=O)c2ccc(CN3CCCN(Cc4cccc(O)c4)CC3)cc2)cc1 [TCMDC-136439],,-0.6993
O=C(NC1CCCC1)c1ccc(N2CCC(NCc3cc4cc(Cl)ccc4[nH]3)CC2)cc1 [TCMDC-124662],,-4.187
COc1ccc2ncc(F)c(C(O)CN3CCC(NCc4ccc5c(n4)NC(=O)CO5)CC3)c2c1 (stereo not drawn) [TCMDC-135531],14.63,
COc1ccc2ncc(F)c(CCN3CC(O)C(CNCc4nc5c(cc4Cl)OCC(=O)N5)C3)c2n1 (stereo not drawn) [TCMDC-136076],36.95,
CN1CCC(NCc2ccc(-c3ccc(S(=O)(=O)NC4CCC4)s3)cc2)CC1 [TCMDC-132232],,57.53

Structure (SMILES),% Inhibition (% Inhibition) [%],% Inhibition [%]
O=C(NCc1ccccc1)Nc1cccc(-c2cccc(-c3nc4ccc(C(F)(F)F)cc4[nH]3)c2)c1 [TCMDC-133161],,-23.46
O=C(Nc1ccc(Cl)c(-c2nc3ccccc3[nH]2)c1)c1ccc(-c2ccc(Cl)cc2)o1 [TCMDC-125599],,-11.96
CNC(=O)/C=C/c1cc(NC(=O)Nc2cc(C)nc3c(F)cccc23)ccc1OC [TCMDC-140324],,-6.922
CN(C)c1ccc2nc(N)nc(N)c2c1Cl [TCMDC-137862],,-17.95
O=C(c1cccc(-c2cccc(-c3nc4cc(F)ccc4[nH]3)c2)c1)N1CCCCC1CN1CCC(O)C1 (stereo not drawn) [TCMDC-132350],,0.1683
CC(C)C(=O)NC(NC(=S)Nc1ccc(Br)cc1)C(Cl)(Cl)Cl (stereo not drawn) [TCMDC-124131],,29.56
COc1ccc(NC2=C(c3ccccc3)C(=O)c3ccccc32)cn1 [TCMDC-125501],,36.53
COc1ccc(C(=O)C2CC2CN(C)CCC(O)c2ccc(Cl)c(Cl)c2)cc1 (stereo not drawn) [TCMDC-136792],,-25.71
CCC(Cc1cnc2nc(N)nc(N)c2n1)c1ccc(C(=O)O)cc1 (stereo not drawn) [TCMDC-137331],,24.52
Cc1ccc2c(-c3ccc([N+](=O)[O-])o3)cc(C)nc2c1 [TCMDC-131568],,5.138
COc1ccc(CCNCc2ccc3c(C)cc(N)nc3c2)cc1 [TCMDC-138096],,41.14
CC(C)NCc1ccc(-c2cccc(NC(=O)c3cccc(Cl)c3)c2)cc1 [TCMDC-132642],,18.79
COc1cc(CCNCC(O)c2ccc([N+](=O)[O-])c(OCc3ccccc3)c2)cc(OC)c1OC (stereo not drawn) [TCMDC-132008],,19.76
O=C(/C=C/c1ccc(Cl)cc1)NCCCCCN1CCCN(C(=O)Nc2ccc(F)c(Cl)c2)CC1 [TCMDC-136101],,-6.119
CCCC(C)NC[C@@H](O)[C@H](Cc1ccccc1)NC(=O)c1cc(C2CCCC2)cc(N2CCCCS2(=O)=O)c1 (stereo partly drawn) [TCMDC-135216],,60.63
Cc1[nH]c(C)c(-c2ccc(-c3ccc4c(c3)OCO4)nc2)c(=O)c1Br [TCMDC-136161],,79.48
c1ccc(CCNc2ncnc3c2[nH]c2ccccc23)cc1 [TCMDC-124578],,-4.873
O=C(/C=C/c1ccc(Cl)c(Cl)c1)NCCCCCN1CCC(NC(=O)Nc2cc(F)ccc2F)CC1 [TCMDC-135713],,-50.93
CCOCc1cn(CC(=O)c2ccc(-c3ccccc3)cc2)c(C)nc1=N [TCMDC-124243],,-19.83
COc1ccc(C2C(C(=O)Nc3cc(C)ccc3OC)c3ccccc3C(=O)N2C)cc1 (stereo not drawn) [TCMDC-123595],,25.42
Cc1cc2cc(CNCCc3ccccc3Br)ccc2nc1N [TCMDC-138097],,84.79
O=C(Nc1cccc(-c2nc3ccccc3s2)c1)c1ccccc1[N+](=O)[O-] [TCMDC-125736],,-19.42
COc1ccc2nccc([C@@H](O)CN3CCC(NCc4nc5c([N+](=O)[O-])cccc5[nH]4)CC3)c2c1 [TCMDC-140982],,-2.529

Structure (SMILES),% Inhibition (% Inhibition) [%],% Inhibition [%]
Cc1cc(N2CCCC2)nc(Nc2ccc(NC(=O)COc3ccccc3)cc2)n1 [TCMDC-124969],,-41.99
CN(C)Cc1cccc(-c2ccc(NC(=O)c3ccc4c(=O)n(CC5CCCO5)cnc4c3)cc2)c1 (stereo not drawn) [TCMDC-132365],,80.9
CN(C)C(CNC(=O)c1cc(-c2ccncc2)c(-c2ccc(NC(=O)Nc3cccc(F)c3)cc2)o1)c1ccccc1 (stereo not drawn) [TCMDC-135782],,6.274
Cc1[nH]c(C)c(-c2ccc(-c3ccccc3C(F)(F)F)nc2)c(=O)c1Br [TCMDC-135881],,80.96
COc1ccccc1C(=O)Nc1ccc(Nc2nc(C)cc(N(C)C)n2)cc1 [TCMDC-124728],,-11.89
Nc1nnc(-c2ccc(Cl)c(Br)c2)c(N)n1 [TCMDC-137285],,-16.33
CCC(=C(CC)c1ccc(O)c(CNC2CCCCC2)c1)c1ccc(O)c(CNC2CCCCC2)c1 [TCMDC-137481],,84.66
COc1ccc2nc3cc(Cl)ccc3c(NCCN3CCN(C)CC3)c2c1 [TCMDC-137476],,105
CC(=O)c1ccc(S(=O)(=O)N2CCC(C(=O)Nc3ccccc3N3CCCC3)CC2)cc1 [TCMDC-125467],,-11.47
CCOc1cc2ncnc(Nc3ccc(OCc4ccccc4F)c(Cl)c3)c2cc1OCC [TCMDC-131914],,3.797
COc1cc2c(cc1O)[C@@H]1[C@H](O)[C@@H](O)C=C3CCN(C2)[C@H]31 [TCMDC-132036],,63.23
CCc1c(C)nc2nc(Cc3cccc(F)c3)nn2c1N1CCN(c2ccccn2)CC1 [TCMDC-124593],,5.465
COc1cc(Cc2cnc(N)nc2N)cc(OC)c1OCCCCCN1C(=O)c2ccccc2C1=O [TCMDC-138036],,16.13
C=C[C@H]1CN(CCCCCCC)CC[C@H]1CC(O)Cc1ccnc2cc(O)c(OC)cc12 (stereo partly drawn) [TCMDC-139963],,16.88
CCCCN(CCCC)C(=N)c1cccc2c1CCCC2 [TCMDC-131553],,17.3
CC1CCC(C(C)C)C(OC(=O)CSc2nnc3c(n2)[nH]c2ccccc23)C1 (stereo not drawn) [TCMDC-124002],,54.66
COc1ccc2c(c1)nc(CN=C(N)N)n2Cc1ccc(Cl)cc1 [TCMDC-142042],,28.73
N#Cc1ccc2c(c1)CCN(CCC1CCC(NC(=O)Nc3ccncc3)CC1)C2 (stereo not drawn) [TCMDC-139300],,-15.77
Cc1cccc(-c2nc3cc(NC(=O)c4ccc([N+](=O)[O-])o4)ccc3o2)c1 [TCMDC-123925],,17.49
Cc1cc2c(cc1C(F)(F)F)N(C(=O)Nc1ccc(C(=O)NCCN3CCCC3)cc1)CC2 [TCMDC-139870],,3.174
CC1CC(C)CN(CCCNc2ccc(C(=O)Nc3ccc(C(F)(F)F)cc3)cc2[N+](=O)[O-])C1 (stereo not drawn) [TCMDC-125680],,38.66
Cn1nccc1C(=O)NCCNCc1ccc(-c2ccc(-c3nc4cc(F)ccc4[nH]3)cc2)cc1.O=C(O)C(F)(F)F [TCMDC-133012],,-30.72
Cc1cccc2nc(-c3ccc(-c4ccc(NC(=O)Nc5ccsc5)cc4)s3)[nH]c12 [TCMDC-133209],,-24.83
